PubChem BioAssay (NCATS)
Values joined by “and” are separate entries in the source; they are usually repeats but may differ in a detail not shown here. Equal entries are not always repeated. Records with an inconclusive call do not appear. Where a call stands in place of a potency, no number is given. A structure can be active in one record and inactive in another. Active and inactive are the calls of the source. Calls come from the whole dose curve; as a rule, active = well fitted curve in the direction sought with a large enough effect; inconclusive = small, poorly fitted or top-dose-only effect, or another doubt; inactive = no such curve, though single readings can be large; an effect the other way counts as inactive or inconclusive.

Key:
[1] = target: Glutathione peroxidase 1 (Homo sapiens) (UniProt P07203); assay: Primary qHTS Assay for Inhibitors of Recombinant Selenoprotein Glutathione Peroxidase 1 (GPX1) (AID 1845191); note: nearly all actives have a fitted effect of over 65% in size; note: potency is the fitted concentration of half-maximal effect
Sequence of Glutathione peroxidase 1 (Homo sapiens) (P07203 whole entry, looked up): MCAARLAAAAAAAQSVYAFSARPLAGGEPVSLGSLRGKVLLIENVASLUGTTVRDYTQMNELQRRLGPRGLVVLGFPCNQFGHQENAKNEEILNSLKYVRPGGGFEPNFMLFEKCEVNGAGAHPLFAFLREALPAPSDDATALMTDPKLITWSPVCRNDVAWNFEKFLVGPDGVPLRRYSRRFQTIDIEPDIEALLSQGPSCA
Procedure, shortened: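 10 nM GPX1 + cpd, 30 min RT; start w/ 1 mM GSH, 0.5 mM cumene hydroperoxide, 0.5 mM NADPH, 100 nM GR, 0.01% BSA; buffer 50 mM Tris-HCl pH 7.5, 2 mM EDTA, 150 mM NaCl; Fl 340/450, 0 & 15 min.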

[2] = target: Phospholipid hydroperoxide glutathione peroxidase GPX4 (Homo sapiens) (UniProt P36969); assay: Primary qHTS Assay for Inhibitors of Recombinant Selenoprotein Glutathione Peroxidase 4 (GPX4) (AID 1845192); note: nearly all actives have a fitted effect of over 65% in size; note: potency is the fitted concentration of half-maximal effect
Sequence of Phospholipid hydroperoxide glutathione peroxidase GPX4 (Homo sapiens) (P36969 whole entry, looked up): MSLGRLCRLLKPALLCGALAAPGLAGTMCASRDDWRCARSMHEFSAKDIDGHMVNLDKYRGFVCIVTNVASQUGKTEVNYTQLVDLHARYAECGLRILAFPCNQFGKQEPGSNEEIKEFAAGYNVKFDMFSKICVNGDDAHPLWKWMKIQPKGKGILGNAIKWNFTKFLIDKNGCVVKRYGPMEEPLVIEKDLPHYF
Procedure, shortened: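 NADPH consumption, followed by fluorescence at 340/450 nm between 0 and 15 min, reports GPX4 activity via coupled glutathione reductase (100 nM). Enzyme 200 nM was pre-exposed to compound 30 min; 0.5 mM cumene hydroperoxide and 1 mM GSH served as substrates.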

[3] = Primary fluorescence-based thiol-reactive (MSTI) qHTS assay for identification of artifact compounds. (AID 1845221);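 note: series mostly up to about 54 µM; thiol-reactive compounds lower the probe fluorescence signal; nearly all actives have a fitted effect of over 65% in size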
Procedure, shortened: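 Thiol-reactive compounds detected by quenching of 4 uM MSTI fluorescence (525/598 nm) after 1 h room-temperature dark incubation in PBS pH 7.4, 2% DMSO. qHTS titration; percent inhibition Hill-fitted against Acetyl-MSTI/MSTI controls.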

[4] = system: Nanoluciferase (engineered Oplophorus gracilirostris luciferase); assay: Primary Nanoluciferase (NLuc) qHTS assay for identification of artifact compounds. (AID 1845222); note: series mostly up to about 54 µM
Procedure, shortened: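 Luminescence from secreted NLuc (filtered, 1:55-diluted S16 cell medium) read 5 min after Nano-Glo substrate; compounds preincubated 15 min, RT. Hill fits of inhibition normalized to DMSO and no-enzyme.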

[5] = Primary redox qHTS assay for identification of artifact compounds. (AID 1845223)
Procedure, shortened: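 Amplex Red (25 uM) and HRP (250 mU/mL) in HBSS, with compounds for 15 min, then 250 uM DTT for 30 min, room temperature, dark. Fluorescence 525/598 nm read; normalized to DMSO and 10 uM DA3003; Hill fit.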

[6] = target: Luciferin 4-monooxygenase (Photinus pyralis) (UniProt P08659); assay: Primary firefly luciferase (FLuc) qHTS assay for identification of artifact compounds. (AID 1845220); conditions: outcome: dose series up to 54.1 µM unless noted; note: nearly all actives have a fitted effect of over 60% in size
Procedure, shortened: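 Compounds sat 15 min at room temperature with 10 uM luciferin and 10 uM ATP (pH 7.6 Tris acetate). Firefly luciferase (10 nM final) was then added, and luminescence was read 5 min later. Data normalized to no-enzyme and DMSO controls were Hill-fitted.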

Cc1cc(C(C#N)c2ccc(Cl)cc2)c(Cl)cc1NC(=O)c1cc(I)cc(I)c1O (stereo not drawn)
Potency [1]: inactive | Potency [2]: inactive | Potency [3]: inactive | outcome [4]: inactive | outcome [5]: inactive

Cc1ccc2nc(N)[nH]c(=O)c2c1Sc1ccncc1
Potency [1]: inactive | Potency [2]: inactive | outcome [6]: inactive | outcome [4]: inactive | outcome [5]: inactive

CCN(CC)C(=O)Nc1ccc(OCC(O)CNC(C)(C)C)c(C(C)=O)c1 (stereo not drawn)
Potency [1]: inactive | Potency [2]: inactive | outcome [6]: inactive | Potency [3]: inactive | outcome [4]: inactive | outcome [5]: inactive

CS(=O)(=O)c1ccc([C@@H](O)[C@@H](CF)NC(=O)C(Cl)Cl)cc1
Potency [1]: inactive | Potency [2]: inactive | outcome [6]: inactive | Potency [3]: inactive | outcome [4]: inactive | outcome [5]: inactive

OCC(O)CN1CCN(c2ccccc2)CC1 (stereo not drawn)
Potency [1]: inactive | Potency [2]: inactive | outcome [6]: inactive | Potency [3]: inactive | outcome [4]: inactive | outcome [5]: inactive

CC/C=C(\C(=O)N[C@@H]1C(=O)N2C(C(=O)OCOC(=O)C(C)(C)C)=C(COC(N)=O)CS[C@H]12)c1csc(N)n1
Potency [1]: 9.04 µM (active) | Potency [2]: 11.2 µM (active) and inactive | outcome [6]: inactive | Potency [3]: inactive | outcome [4]: inactive | outcome [5]: inactive

CCCCN1CCCC[C@H]1C(=O)Nc1c(C)cccc1C
Potency [1]: inactive | Potency [2]: inactive | outcome [6]: inactive | Potency [3]: inactive | outcome [4]: inactive | outcome [5]: inactive

c1ccc(CN(CC2=NCCN2)c2ccccc2)cc1
Potency [1]: inactive | Potency [2]: inactive | outcome [6]: inactive | Potency [3]: inactive | outcome [4]: inactive | outcome [5]: inactive

C[C@@H]1C[C@H]2[C@@H]3C[C@H](F)C4=CC(=O)C=C[C@]4(C)[C@@]3(F)[C@@H](O)C[C@]2(C)[C@@]1(O)C(=O)CO
Potency [1]: inactive | Potency [2]: inactive | outcome [6]: inactive | Potency [3]: inactive | outcome [4]: inactive | outcome [5]: inactive

CC(C)(C)C(=O)C(Oc1ccc(Cl)cc1)n1ccnc1 (stereo not drawn)
Potency [1]: inactive | Potency [2]: inactive | outcome [6]: inactive | Potency [3]: inactive | outcome [4]: inactive | outcome [5]: inactive

CN1CCOC(c2ccccc2)c2ccccc2C1 (stereo not drawn)
Potency [1]: inactive | Potency [2]: inactive | outcome [6]: inactive | Potency [3]: inactive | outcome [4]: inactive | outcome [5]: inactive

Cc1cccc(Nc2cc(Cl)nc(SCC(=O)O)n2)c1C
Potency [1]: inactive | Potency [2]: inactive | outcome [6]: inactive | Potency [3]: inactive | outcome [5]: inactive

Nc1nc2c(ncn2CCC(CO)CO)c(=O)[nH]1
Potency [1]: inactive | Potency [2]: inactive | outcome [6]: inactive | Potency [3]: inactive | outcome [4]: inactive | outcome [5]: inactive

CC(C)(O)c1ccccc1CC[C@@H](SCC1(CC(=O)O)CC1)c1cccc(/C=C/c2ccc3ccc(Cl)cc3n2)c1
Potency [1]: inactive | Potency [2]: inactive | outcome [6]: inactive | Potency [3]: inactive | outcome [4]: inactive | outcome [5]: inactive

CCOC(CN1CCN(CC(C)C(=O)c2ccccc2)CC1)c1ccccc1 (stereo not drawn)
Potency [1]: inactive | Potency [2]: inactive | outcome [6]: inactive | outcome [4]: inactive

COc1ccc2[nH]c(S(=O)Cc3ncc(C)c(OC)c3C)nc2n1 (stereo not drawn)
Potency [1]: 9.04 µM (active) and inactive and 11.4 µM (active) | Potency [2]: inactive | outcome [6]: inactive | Potency [3]: inactive | outcome [4]: inactive | outcome [5]: inactive

CN(C)CCN(Cc1ccccc1)c1ccccn1
Potency [2]: inactive

Cn1c(=O)c2c(ncn2CC2OCCO2)n(C)c1=O
Potency [1]: inactive | Potency [2]: inactive | outcome [6]: inactive | Potency [3]: inactive | outcome [4]: inactive | outcome [5]: inactive
